The source of these data is PubChem BioAssay (Tox21).

Values without a mark were called inactive. Inconclusive results are not listed. Active and inactive are the calls of the source. Unless noted, the call rests on the fitted dose curve; in most records, active means well fitted curve in the direction sought with a large enough effect in the repeat runs; inconclusive means weak or mixed curves; inactive means no such curve, though single readings can be large; an effect the other way counts as inactive or inconclusive.

Assay [1] in a line: qHTS assay to identify small molecule antagonists of the androgen receptor (AR) signaling pathway using the MDA cell line in the presence of 0.5 nM R1881 - cell viability counter screen (AID 1259242). Further: nearly all actives have a fitted effect of over 45% in size. Further: potency means the concentration at half of the fitted maximal effect. In short, it runs like this: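 Cells seeded at 3,000/well and allowed 5 hr at 37C, 0% CO2 before compound transfer and R1881 (0.5 nM final) addition; 16 hr later, live-cell protease fluorescence indicated cytotoxicity.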
In general terms: Quantitative high-throughput screening tests each substance at several concentrations.

The target in assay [2] is Androgen receptor (Homo sapiens) (UniProt P10275). The assay is described as follows: qHTS assay to identify small molecule antagonists of the androgen receptor (AR) signaling pathway using the MDA cell line in the presence of 0.5 nM R1881 (AID 1259243). Further: nearly all actives have a fitted effect of over 50% in size. Further: potency means the concentration at half of the fitted maximal effect. In short, it runs like this:
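Luminescence from an AR/GR-responsive MMTV-luciferase construct in MDA-kb2 breast carcinoma cells, read 30 min after ONE-Glo, following 16 hr co-treatment with compounds and 0.5 nM R1881.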

In assay [3] the target is Estrogen receptor (Homo sapiens) (UniProt P03372). The assay is described as follows: qHTS assay to identify small molecule antagonists of the estrogen receptor alpha (ER-alpha) signaling pathway using the BG1 cell line in the presence of 0.1 nM 17-beta-estradiol (AID 1259244). Further: nearly all actives have a fitted effect of over 50% in size. Further: potency means the concentration at half of the fitted maximal effect. An outline of the steps:
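Luciferase signal from VM7Luc4E2 ERE-reporter cells, co-dosed with test compound and 0.1 nM final 17beta-estradiol for 22 h, read with ONE-Glo.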

A short description of assay [4]: qHTS assay to identify small molecule phospholipidosis (PLD) inducers (AID 1259344; active means well fitted curve in the direction sought with a large enough effect; an effect the other way counts as inactive or inconclusive). In short, it runs like this:
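Read-out is LipidTOX Red fluorescence (ex 595/em 615) imaged in HepG2 cells after 24 h compound exposure at 37 C, with Hoechst nuclear counterstain (ex 352/em 461) allowing per-cell normalisation.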

A short description of assay [5]: qHTS assay to identify small molecule agonists of the sonic hedgehog signaling (Shh) pathway - cell viability counter screen (AID 1259366). Further: nearly all actives have a fitted effect of over 50% in size. Further: potency means the concentration at half of the fitted maximal effect. An outline of the steps:
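After a 4hr attachment at 37C, NIH/3T3 cells bearing an integrated Gli1-driven luciferase reporter were dosed with compounds. Treatment lasted 24hr, with the final hour including CellTiter-Fluor for a fluorescence viability measurement.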

Assay [6] is described as follows: qHTS assay to identify small molecule antagonists of the sonic hedgehog signaling (Shh) pathway - cell viability counter screen (AID 1259367). Further: nearly all actives have a fitted effect of over 55% in size. Further: potency means the concentration at half of the fitted maximal effect. An outline of the steps: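 Fluorescence read-out (CellTiter-Fluor, 1 hr at 37C) taken after 23 hr compound treatment of 3T3 Gli1-Luc cells stimulated with conditioned medium. Cells were seeded at 2,000 per well and pre-incubated 4 hr.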

The nature of assay [7]: qHTS assay to identify small molecule agonists of the sonic hedgehog signaling (Shh) pathway (AID 1259368; calls by dose curve;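 further: NIH/3T3-derived 3T3Gli1-Luc cells carrying a stable Gli1-driven firefly luciferase reporter; series mostly up to about 92 µM; nearly all actives have a fitted effect of over 15% in size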). In short, it runs like this: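 Following a 24 hr incubation with DMSO-dissolved compounds at 37 C, 5% CO2, Gli1-Luc NIH/3T3-derived cells received luciferase reagent for 30 min at room temperature prior to luminescence measurement.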
Assay [8] is described as follows: qHTS assay to identify small molecule agonists of the androgen receptor (AR) signaling pathway in the presence of an antagonist - cell viability counter screen (AID 1259379). Further: nearly all actives have a fitted effect of over 25% in size. Further: potency means the concentration at half of the fitted maximal effect.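 On activity change, negative = cytotoxicity: MDA-kb2 human breast cancer cells carrying an MMTV luciferase reporter; series mostly up to about 92 µM.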 In short, it runs like this:
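Each compound was tested at 15 concentrations on MDA-kb2 cells in the presence of 3.0uM nilutamide. Viability was measured by CellTiter-Fluor fluorescence after a 16 hr incubation at 37C in a CO2-free atmosphere.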

Assay [9] can be described thus: qHTS assay to identify small molecule agonists of the estrogen receptor beta (ER-beta) signaling pathway - cell viability counter screen (AID 1259380). Further: nearly all actives have a fitted effect of over 30% in size. Further: potency means the concentration at half of the fitted maximal effect. In short, it runs like this:
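Compounds dissolved in DMSO were pin-transferred onto ER-beta-UAS-bla HEK293T cells that had settled 6 hr, and exposure ran 16 hr at 37C. Following the reporter read, CellTiter-Glo luminescence after 30 min at room temperature indicated cytotoxicity.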

The target of assay [10] is Androgen receptor (Homo sapiens) (UniProt P10275). As to the kind of experiment: qHTS assay to identify small molecule agonists of the androgen receptor (AR) signaling pathway in the presence of an antagonist (AID 1259381; calls by dose curve; further: nearly all actives have a fitted effect of over 15% in size). In short, it runs like this: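 Plated MDA-kb2 cells (3,000/well) were pre-incubated 5hr, given nilutamide (3.0uM final) or buffer, then dosed with compounds in DMSO at 15 concentrations. Luciferase activity was quantified by luminescence after 16hr at 37C.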
Androgen receptor (Homo sapiens), sequence (P10275 whole entry, looked up): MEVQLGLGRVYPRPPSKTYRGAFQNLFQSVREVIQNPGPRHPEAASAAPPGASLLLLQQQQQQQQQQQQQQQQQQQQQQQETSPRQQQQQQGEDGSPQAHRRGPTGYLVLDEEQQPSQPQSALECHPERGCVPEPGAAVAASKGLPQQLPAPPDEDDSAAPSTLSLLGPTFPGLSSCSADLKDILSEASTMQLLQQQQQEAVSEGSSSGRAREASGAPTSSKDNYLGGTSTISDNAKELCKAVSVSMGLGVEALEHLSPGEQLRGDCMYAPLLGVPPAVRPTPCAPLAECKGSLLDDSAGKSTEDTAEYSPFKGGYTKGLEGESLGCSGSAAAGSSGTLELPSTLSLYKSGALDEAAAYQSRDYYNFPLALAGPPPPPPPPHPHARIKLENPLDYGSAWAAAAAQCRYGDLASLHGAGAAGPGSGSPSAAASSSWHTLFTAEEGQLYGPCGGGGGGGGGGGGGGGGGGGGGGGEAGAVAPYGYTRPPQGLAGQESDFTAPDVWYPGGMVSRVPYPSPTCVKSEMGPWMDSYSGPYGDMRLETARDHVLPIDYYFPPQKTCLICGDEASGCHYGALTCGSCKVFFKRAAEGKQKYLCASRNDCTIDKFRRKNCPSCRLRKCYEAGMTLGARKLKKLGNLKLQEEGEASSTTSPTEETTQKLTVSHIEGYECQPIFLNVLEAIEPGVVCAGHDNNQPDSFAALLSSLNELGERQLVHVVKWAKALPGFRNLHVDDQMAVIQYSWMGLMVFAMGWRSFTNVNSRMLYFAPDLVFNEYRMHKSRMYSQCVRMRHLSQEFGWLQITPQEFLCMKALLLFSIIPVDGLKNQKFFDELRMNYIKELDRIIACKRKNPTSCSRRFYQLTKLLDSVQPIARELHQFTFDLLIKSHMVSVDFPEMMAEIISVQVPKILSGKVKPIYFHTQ

Assay [11] deals with Estrogen receptor (Homo sapiens) (UniProt P03372). As to the kind of experiment: qHTS assay to identify small molecule agonists of the estrogen receptor alpha (ER-alpha) signaling pathway in the presence of an antagonist (AID 1259383; calls by dose curve; further: top concentration of the series differs between compounds; nearly all actives have a fitted effect of over 15% in size). An outline of the steps:
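Luminescent ERE-luciferase reporter, VM7Luc4E2 cells (endogenous ER-alpha); 10.0nM ICI-182,780 final; 15-point compound titration; 22hr at 37C; ONE-Glo, 30min RT.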

Assay [12] in a line: qHTS assay to identify small molecule agonists or antagonists of the thyroid stimulating hormone receptor (TSHR) signaling pathway - wild type cell line counter screen (AID 1259384; calls by dose curve). In short, it runs like this: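 Wild-type Hek293 cells, 800/well, 18 h at 37C, then compound with Ro20-1724 for 30 min RT. cAMP by HTRF (cAMP-d2/anti-cAMP cryptate), 1 h RT, fluorescence read. 15 concentrations, triplicates.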

A short description of assay [13]: qHTS assay to identify small molecule agonists of the estrogen receptor alpha (ER-alpha) signaling pathway in the presence of an antagonist - cell viability counter screen (AID 1259386).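 Further: cells exposed to compounds for 22 h at 37 °C before the viability read; nearly all actives have a fitted effect of over 30% in size.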 Further: potency means the concentration at half of the fitted maximal effect. On activity change, negative = cytotoxicity: series mostly up to about 92 µM. An outline of the steps: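 Using estrogen-depleted VM7Luc4E2 cells, the 15-concentration compound series was applied together with 10.0nM ICI-182,780 and incubated 22hr at 37C/5% CO2. Cell viability was then scored by CellTiter-Fluor.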

Assay [14] in a line: qHTS assay to identify small molecule HDAC inhibitors (AID 1259364).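 Further: wild-type HCT-116 cells with endogenous class I/II HDAC activity; top concentration of the series differs between compounds; nearly all actives have a fitted effect of over 45% in size.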 In short, it runs like this:
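HCT-116 wt cells, 1,500/well, overnight attach. Compounds (DMSO) 2 h, 37 °C. HDAC-Glo I/II, 30 min RT. Luminescence.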

A short description of assay [15]: qHTS assay to identify small molecule HDAC inhibitors - cell viability counter screen (AID 1259365). Further: series mostly up to about 92 µM; nearly all actives have a fitted effect of over 50% in size. An outline of the steps:
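Following a 2hr exposure of overnight-plated wild-type HCT-116 cells to DMSO-delivered compounds, CellTiter-Glo was added and luminescence recorded after 30min at room temperature.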

Assay [16] is described as follows: qHTS assay to identify small molecule antagonists of the sonic hedgehog signaling (Shh) pathway (AID 1259369; calls by dose curve; further: nearly all actives have a fitted effect of over 45% in size). In short, it runs like this:
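Read-out is luminescence from a firefly luciferase gene controlled by the Gli1 response element, in 3T3Gli1-Luc cells pre-incubated 4hr then exposed to compounds and conditioned medium for 24hr.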

Assay [17] deals with Thyrotropin receptor (Homo sapiens) (UniProt P16473). The assay is described as follows: qHTS assay to identify small molecule antagonists of the thyroid stimulating hormone receptor (TSHR) signaling pathway (AID 1259385; calls by dose curve; further: nearly all actives have a fitted effect of over 20% in size). In short, it runs like this: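 TSHR-HEK293 cells (800/well) plated 18 h, then compounds with Ro20-1724 and TSH at 1.5 ng/mL final, 30 min at room temperature. cAMP quantified by HTRF (cAMP-d2/anti-cAMP-cryptate, 1 h); 15 concentrations in triplicate.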
Thyrotropin receptor (Homo sapiens), sequence (P16473 whole entry, looked up): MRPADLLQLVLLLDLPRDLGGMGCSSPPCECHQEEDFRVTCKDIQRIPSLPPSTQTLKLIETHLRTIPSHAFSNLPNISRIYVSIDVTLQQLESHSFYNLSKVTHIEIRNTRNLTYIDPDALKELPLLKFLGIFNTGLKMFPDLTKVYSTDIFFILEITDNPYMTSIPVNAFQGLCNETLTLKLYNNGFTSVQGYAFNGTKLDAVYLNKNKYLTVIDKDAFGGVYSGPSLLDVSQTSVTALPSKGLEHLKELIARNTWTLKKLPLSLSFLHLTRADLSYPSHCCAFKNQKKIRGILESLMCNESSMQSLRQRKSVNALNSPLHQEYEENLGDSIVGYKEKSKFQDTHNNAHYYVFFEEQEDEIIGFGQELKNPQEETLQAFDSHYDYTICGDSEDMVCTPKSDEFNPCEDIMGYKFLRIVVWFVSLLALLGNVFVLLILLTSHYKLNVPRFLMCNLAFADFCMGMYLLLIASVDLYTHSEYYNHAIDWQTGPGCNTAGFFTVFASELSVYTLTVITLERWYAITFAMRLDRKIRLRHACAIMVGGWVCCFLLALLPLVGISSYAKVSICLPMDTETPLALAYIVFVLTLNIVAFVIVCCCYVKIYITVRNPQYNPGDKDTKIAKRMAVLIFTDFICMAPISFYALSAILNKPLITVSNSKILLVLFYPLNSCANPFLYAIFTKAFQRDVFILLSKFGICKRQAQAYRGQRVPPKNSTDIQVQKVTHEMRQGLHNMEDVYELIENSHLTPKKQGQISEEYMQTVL

The nature of assay [18]: qHTS assay to identify small molecule antagonists of the estrogen receptor beta (ER-beta) signaling pathway - cell viability counter screen (AID 1259382). Further: nearly all actives have a fitted effect of over 55% in size. Further: potency means the concentration at half of the fitted maximal effect. On activity change, negative = cytotoxicity: series mostly up to about 92 µM. An outline of the steps:
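CellTiter-Glo ATP luminescence measured after the LiveBLAzer read in the same wells; ER-beta-UAS-bla HEK293T cells, 16 hr compound treatment with 1nM 17-beta-estradiol agonist at 37C, 5% CO2.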

For assay [19], the target named is Estrogen receptor beta (Homo sapiens) (UniProt Q92731). As to the kind of experiment: qHTS assay to identify small molecule agonists of the estrogen receptor beta (ER-beta) signaling pathway (AID 1259377; active means well fitted activation curve with a large enough effect in the signal ratio in the repeat runs, not every such curve was filed as active; the % refers to the signal ratio). In short, it runs like this: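 In HEK293T cells bearing a UAS-beta-lactamase reporter under ER-beta control, DMSO-delivered compounds were incubated for 16 hr at 37C. Activity was detected as fluorescence 2 hours after LiveBLAzer B/G FRET substrate addition.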
Estrogen receptor beta (Homo sapiens), sequence (Q92731 whole entry, looked up): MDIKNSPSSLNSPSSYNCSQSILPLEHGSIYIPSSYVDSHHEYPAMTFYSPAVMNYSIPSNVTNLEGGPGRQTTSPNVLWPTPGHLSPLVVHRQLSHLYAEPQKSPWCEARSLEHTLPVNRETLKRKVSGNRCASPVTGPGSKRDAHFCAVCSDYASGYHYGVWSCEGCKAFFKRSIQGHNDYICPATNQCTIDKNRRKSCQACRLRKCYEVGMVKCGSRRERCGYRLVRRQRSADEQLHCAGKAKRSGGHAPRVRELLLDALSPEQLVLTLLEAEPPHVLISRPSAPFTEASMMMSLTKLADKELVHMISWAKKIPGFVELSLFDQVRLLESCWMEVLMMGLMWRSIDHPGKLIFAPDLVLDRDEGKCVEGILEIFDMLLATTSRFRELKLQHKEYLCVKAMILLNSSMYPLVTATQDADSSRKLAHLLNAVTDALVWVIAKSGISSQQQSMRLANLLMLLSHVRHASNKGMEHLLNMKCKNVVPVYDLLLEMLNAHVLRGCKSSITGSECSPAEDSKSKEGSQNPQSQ

The target is the same in assay [20]. The assay is described as follows: qHTS assay to identify small molecule antagonists of the estrogen receptor beta (ER-beta) signaling pathway (AID 1259378; active means well fitted inhibition curve with a large enough effect in the signal ratio in the repeat runs, not every such curve was filed as active; the % refers to the signal ratio). In short, it runs like this: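 ER-beta-UAS-bla HEK293T cells in 2% charcoal-stripped FBS medium treated with compound plus 1nM final 17-beta-estradiol for 16 hr at 37C. Beta-lactamase reporter read by FRET substrate fluorescence after 2 hours at room temperature.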
On the % scale 0 is the no-effect control and ±100 the full control effect.

Estrogen receptor (Homo sapiens), sequence (P03372 whole entry, looked up): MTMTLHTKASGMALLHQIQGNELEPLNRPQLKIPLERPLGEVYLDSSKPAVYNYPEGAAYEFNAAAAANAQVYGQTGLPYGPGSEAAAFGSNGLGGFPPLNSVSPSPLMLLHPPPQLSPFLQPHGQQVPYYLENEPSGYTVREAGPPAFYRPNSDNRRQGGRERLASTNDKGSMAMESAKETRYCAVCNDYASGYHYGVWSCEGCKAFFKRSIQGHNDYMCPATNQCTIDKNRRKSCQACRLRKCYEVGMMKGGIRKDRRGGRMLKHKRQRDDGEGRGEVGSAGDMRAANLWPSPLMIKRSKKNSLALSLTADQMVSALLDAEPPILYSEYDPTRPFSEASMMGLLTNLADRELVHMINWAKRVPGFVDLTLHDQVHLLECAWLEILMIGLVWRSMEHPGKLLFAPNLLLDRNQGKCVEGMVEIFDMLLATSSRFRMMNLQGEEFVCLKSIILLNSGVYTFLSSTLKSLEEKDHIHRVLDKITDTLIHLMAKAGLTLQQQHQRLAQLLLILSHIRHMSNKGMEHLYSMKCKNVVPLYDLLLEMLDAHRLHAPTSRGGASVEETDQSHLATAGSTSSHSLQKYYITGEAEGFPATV

Regarding `Cc1cc(O)c2ccccc2c1O`, the Potency in assay [1] is 18.8 µM (active); in assay [2] it was 11.9 µM (active); in [3], 13.3 µM (active); in assay [5], 5.31 µM (active); in [6], 13.3 µM (active); in assay [8], 26.6 µM (active). In addition, the Potency in assay [9] was 13.3 µM (active); in [13], 29.8 µM (active). For the same molecule, the Potency entry in assay [4], in assay [7], in assay [10] and in [11] was “inactive” in each case. Further, the call in assay [12] was inactive.
For `O=c1[nH]sc2cc(Cl)ccc12`, the Potency result in [1], in assay [3], in [14], in assay [15], in assay [6] and in assay [7] was “inactive” throughout. For the same molecule, the Potency entry in assay [16], in assay [8], in assay [10], in assay [11], in [17] and in assay [13] was “inactive” each time. In addition, the Potency is 0.001 µM (active) in [2] and 11.9 µM (active) in assay [9].
As for `C[n+]1cc2c3c(ccc2c2ccc4cc5c(cc4c21)OCO5)OCO3`, the Potency in [1] was 10.3 µM (active); in [2] it was 7.3 µM (active); in [5], 1.64 µM (active); in [6], 2.91 µM (active); in assay [8] it was 11.6 µM (active); in assay [9], 2.59 µM (active). Besides, the Potency in assay [18] is 3.66 µM (active); in assay [13], 13 µM (active). In addition, the figures for the activity change, negative = inhibition in [3] and in assay [14] were -84.3% [at 19 µM] and -20.3% [at 19 µM], respectively. Further, the Potency result in [4] was “inactive”. Moreover, the activity change, negative = cytotoxicity in assay [15] is 25% [at 19 µM]. Besides, the activation in assay [10] is -10.3% [at 19 µM]. Further, the cAMP activity change in assay [12] is 4.72% [at 18.9 µM].
Regarding `COC(=O)C1=C(C)NC(C)=C(C(=O)OCCc2ccc(N3CCN(C(c4ccccc4)c4ccccc4)CC3)cc2)C1c1cccc([N+](=O)[O-])c1` (stereo not drawn), the Potency entry in assay [1], in [2], in assay [3], in assay [14], in [15] and in [5] was “inactive” in each case. The Potency result in assay [6], in assay [8], in assay [9], in assay [10], in assay [11] and in assay [13] was “inactive” throughout.
`O=C(c1ccc(F)cc1)C1CCN(CCn2c(=O)[nH]c3ccccc3c2=O)CC1`: the Potency result in [1], in assay [2], in assay [3], in assay [4], in assay [14] and in [15] was “inactive” each time. Moreover, the Potency result in assay [5], in assay [6], in assay [16], in assay [19], in assay [20] and in [8] was “inactive” each time. For the same molecule, the Potency result in assay [10], in assay [11], in assay [17] and in assay [13] was “inactive” each time. In [12], the molecule was called inactive.
With `CCCCN1CCCC[C@H]1C(=O)Nc1c(C)cccc1C`, the Potency entry in [1], in assay [2], in assay [3], in [4], in [15] and in [5] was “inactive” each time. Also, the Potency entry in [6], in [7], in assay [16], in [19], in assay [8] and in [9] was “inactive” each time. For the same molecule, the Potency entry in [10], in assay [18], in assay [11], in assay [17] and in assay [13] was “inactive” each time. In addition, the molecule was classed as inactive in assay [12].
Consider `CN(C)CCCOC1(Cc2ccccc2)CCCCCC1`, for which the Potency entry in assay [1], in assay [2], in assay [3], in [14], in assay [15] and in assay [6] was “inactive” throughout. Moreover, the Potency entry in [7], in [19], in [20], in assay [8], in assay [10] and in [18] was “inactive” in each case. In addition, the Potency result in [11] and in [13] was “inactive” in each case. Further, the call in assay [12] was inactive.
